The values below come from PubChem BioAssay AID1159580 (chemical genetic matrix, 2015).

A short description of this assay: chemical genetic growth profiling, strain panel (AID 1159580).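 Note: tested at 20 µM; growth read once vehicle control cultures reached saturation at 30 °C; 1 = growth at the plate median or of vehicle wells; lower values mean less growth of the strain.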 Conditions: growth OD.
The mark [1] stands for this setting: S. cerevisiae deletion strains, locus YAL013W, strain DEP1, hits give low values.
Setting [2] is: S. cerevisiae deletion strains, locus YBR229C, strain ROT2, hits give low values.
[3] abbreviates: S. cerevisiae deletion strains, locus YDL101C, strain DUN1, hits give low values.
Setting [4] is: S. cerevisiae deletion strains, locus YDL134C, strain PPH21, hits give low values.
Where [5] appears, read: S. cerevisiae deletion strains, locus YDR150W, strain NUM1, hits give low values.
[6] abbreviates: S. cerevisiae deletion strains, locus YEL061C, strain CIN8, hits give low values.
[7] abbreviates: S. cerevisiae deletion strains, locus YGR078C, strain PAC10, hits give low values.
Setting [8] is: S. cerevisiae deletion strains, locus YHR030C, strain SLT2, hits give low values.
Setting [9] is: S. cerevisiae deletion strains, locus YHR087W, strain rtc3, hits give low values.
The mark [10] stands for this setting: S. cerevisiae deletion strains, locus YJL187C, strain SWE1, hits give low values.
Setting [11] is: S. cerevisiae deletion strains, locus YJR043C, strain POL32, hits give low values.
The mark [12] stands for this setting: S. cerevisiae deletion strains, locus YJR075W, strain HOC1, hits give low values.
The mark [13] stands for this setting: S. cerevisiae deletion strains, locus YLR039C, strain RIC1, hits give low values.
The mark [14] stands for this setting: S. cerevisiae deletion strains, locus YLR058C, strain SHM2 (second series), hits give low values.
Where [15] appears, read: S. cerevisiae deletion strains, locus YLR085C, strain ARP6, hits give low values.
The mark [16] stands for this setting: S. cerevisiae deletion strains, locus YLR262C, strain YPT6, hits give low values.
The mark [17] stands for this setting: S. cerevisiae deletion strains, locus YML094W, strain GIM5, hits give low values.
The mark [18] stands for this setting: S. cerevisiae deletion strains, locus YMR219W, strain ESC1, hits give low values.
The mark [19] stands for this setting: S. cerevisiae deletion strains, locus YMR263W, strain SAP30, hits give low values.
[20] abbreviates: S. cerevisiae deletion strains, locus YNL153C, strain GIM3, hits give low values.
[21] abbreviates: S. cerevisiae deletion strains, locus YNL298W, strain CLA4 (second series), hits give low values.
[22] abbreviates: S. cerevisiae deletion strains, locus YNL322C, strain KRE1, hits give low values.
Setting [23] is: S. cerevisiae deletion strains, locus YNR030W, strain Alg12, hits give low values.
[24] abbreviates: S. cerevisiae deletion strains, locus YOL006C, strain TOP1, hits give low values.
Where [25] appears, read: S. cerevisiae deletion strains, locus YPL055C, strain LGE1, hits give low values.
Where [26] appears, read: S. cerevisiae deletion strains, locus YPL241C, strain CIN2, hits give low values.
Where [27] appears, read: S. cerevisiae deletion strains, locus YPR135W, strain CTF4, hits give low values.

Molecules are shown by their SMILES. In all, about 5,500 compounds went through this assay and about 2,000 (36%) were called active. Roughly 18% stayed inconclusive and do not appear here. The list shows a part of the results. Unmarked numbers belong to inactive results. Cut-off read from the data, not from the text of the source: active = normalized growth mostly below about 0.91 (no sharp cut-off); inconclusive = no clear call, values can overlap the other calls; inactive = mostly above about 0.92.

As for `O=[N+]([O-])c1ccc(C2N(Cc3ccccc3)CCC3CCCCN32)cc1` (stereo not given), the normalized growth runs as follows: under setting [1], 1; under setting [2], 0.998; under setting [3], 1; under setting [4], 1.01; under setting [5], 0.997; under setting [6], 0.983. Moreover, the normalized growth under setting [7] is 1.01; the normalized growth under setting [8] is 0.954; the normalized growth under setting [9] was 0.985; the normalized growth under setting [10] is 0.999; the normalized growth under setting [11] is 1.01; the normalized growth under setting [12] was 0.966. For the same compound, the normalized growth is 1.01 (S. cerevisiae deletion strains, locus YKL190W, strain CNB1, hits give low values); 1 under setting [13]; 1.01 under setting [14]; 1.02 under setting [15]; 0.908 under setting [16]; 0.983 under setting [17]. The normalized growth is, setting by setting: under setting [18], 0.988; under setting [19], 0.998; under setting [20], 1.01; under setting [21], 1.01; under setting [22], 1.01; under setting [23], 1.02. The normalized growth is 0.972 under setting [24], 0.985 under setting [25], 0.995 under setting [26] and 1.03 under setting [27].
On to `COP(=S)(OC)Oc1cc(Cl)c(Cl)cc1Cl`, for which the normalized growth is, setting by setting: under setting [8], 0.127 (active); (S. cerevisiae deletion strains, locus YHR079C, strain IRE1, hits give low values) 0.163 (active); (S. cerevisiae deletion strains, locus YJL095W, strain BCK1, hits give low values) 0.163 (active); (S. cerevisiae deletion strains, locus YJR066W, strain TOR1, hits give low values) 0.08 (active); (S. cerevisiae deletion strains, locus YLR113W, strain HOG1, hits give low values) 0.163 (active); (S. cerevisiae deletion strains, locus YNL183C, strain NPR1, hits give low values) 0.0646 (active). Moreover, the normalized growth (S. cerevisiae deletion strains, locus YOR231W, strain MKK1, hits give low values) is 0.152 (active) and the normalized growth (S. cerevisiae deletion strains, locus YPL256C, strain CLN2, hits give low values) was 0.151 (active).
For the compound `COc1cc(Cl)c(Cl)cc1Cl`, the normalized growth is, setting by setting: under setting [1], 0.991; under setting [2], 1; under setting [3], 0.997; under setting [4], 0.997; under setting [5], 1.01; under setting [6], 0.992. In addition, the normalized growth under setting [7] was 1; the normalized growth (S. cerevisiae deletion strains, locus YGR229C, strain SMI1, hits give low values) was 0.997; the normalized growth under setting [8] is 0.94; the normalized growth under setting [9] is 1.01; the normalized growth under setting [10] is 0.999; the normalized growth under setting [11] is 0.974. Also, the normalized growth was 1.03 under setting [12]; 0.986 under setting [13]; 0.994 under setting [14]; 1.06 under setting [15]; 0.96 under setting [16]; 1.03 under setting [17]. For the same compound, the normalized growth by setting is: under setting [18], 1.01; under setting [19], 1.01; (S. cerevisiae deletion strains, locus YMR307W, strain GAS1, hits give low values) 1.06; under setting [20], 0.983; under setting [21], 0.948; under setting [22], 1.01. The normalized growth under setting [23] was 0.98; the normalized growth under setting [24] was 0.949; the normalized growth under setting [25] is 1.1; the normalized growth under setting [26] was 1.02; the normalized growth under setting [27] was 0.91; the normalized growth (S. cerevisiae strains, strain wild type, hits give low values) is 0.981.
Turning to `CC(=O)O[C@H]1C[C@@H]2CC[C@@H]3[C@H](CC[C@@]4(C)[C@H]3C[C@H]([N+]3(C)CCCCC3)[C@@H]4OC(C)=O)[C@@]2(C)C[C@@H]1[N+]1(C)CCCCC1`, the normalized growth is, setting by setting: (S. cerevisiae deletion strains, locus YAL040C, strain CLN3, hits give low values) 0.985; (S. cerevisiae deletion strains, locus YCL061C, strain MRC1 (second series), hits give low values) 0.988; under setting [5], 0.998; (S. cerevisiae deletion strains, locus YDR363W, strain ESC2, hits give low values) 0.989; (S. cerevisiae deletion strains, locus YER002W, strain NOP16, hits give low values) 1; under setting [7], 0.996. For the same compound, the normalized growth is 1 (S. cerevisiae deletion strains, locus YNL128W, strain TEP1, hits give low values); 1.03 (S. cerevisiae deletion strains, locus YNL175C, strain NOP13, hits give low values); 0.998 (S. cerevisiae deletion strains, locus YNL197C, strain WHI3, hits give low values); 0.984 (S. cerevisiae deletion strains, locus YNL224C, strain SQS1, hits give low values); 1.01 under setting [22]; 0.959 (S. cerevisiae deletion strains, locus YOR083W, strain WHI5 (second series), hits give low values). In addition, the normalized growth is, setting by setting: under setting [25], 0.98; under setting [26], 0.987.
